The list is not random: actives were taken first. Their share in the collection is about 4.6%.
D1 agonist: activates the human D1 dopamine receptor; P21728; HEK293 T-REx D1 cells, calcium flux, agonist mode; activation, % at 2 µM; 360,000 compounds, 1% hits; further: 0% is about no effect
Target sequence (P21728 whole entry, looked up): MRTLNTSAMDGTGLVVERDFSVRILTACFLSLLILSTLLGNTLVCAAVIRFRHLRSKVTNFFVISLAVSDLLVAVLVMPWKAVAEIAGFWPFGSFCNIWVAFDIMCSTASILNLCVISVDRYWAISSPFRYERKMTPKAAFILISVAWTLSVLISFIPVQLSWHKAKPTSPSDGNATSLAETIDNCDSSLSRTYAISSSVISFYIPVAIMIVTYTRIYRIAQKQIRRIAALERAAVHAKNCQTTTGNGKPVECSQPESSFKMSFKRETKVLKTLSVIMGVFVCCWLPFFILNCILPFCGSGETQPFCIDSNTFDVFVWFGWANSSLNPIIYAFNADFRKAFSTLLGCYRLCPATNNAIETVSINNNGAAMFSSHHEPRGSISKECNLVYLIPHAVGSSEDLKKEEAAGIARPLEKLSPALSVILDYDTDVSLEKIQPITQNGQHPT
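Agonism was scored from calcium flux recorded over 180 s (1 read/s) after pintool compound addition, following a 10-cycle baseline. Cells were inducible force-coupled HEK293 TREx D1, plated overnight at 30 C and loaded with no-wash calcium dye.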
D1 antag: blocks dopamine activation of the human D1 receptor. P21728. HEK293 TREx D1 cells, calcium flux, dopamine EC80; hits give low values. AID 504652. 360,000 compounds, 3.2% hits. activity change, negative = inhibition, % at 10 µM; in the data active means activity change below about -30%; further: on the % scale 0 is the no-effect control and ±100 the full control effect
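Using tetracycline-induced force-coupled D1 Hek293 cells and a calcium dye, signals were followed for 180 s after compound, then for 180 s after EC80 dopamine, to detect inhibitors.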
TRHR enhancer: allosterically enhances the human TRH receptor. TRHR cells, fluo-8 calcium fluorescence, EC20 TRH enhancement. P34981. 360,000 compounds, 0.66% hits. enhancement, % at 2 µM. AID 493056; in the data active means enhancement above about 30%; further: 0% is about no effect
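TRHR-expressing cells loaded with fluo-8 calcium dye were read kinetically (ex 480/em 530) during compound addition, then stimulated with an EC20 of TRH (10 nM final). Enhancement of the Gq-mediated intracellular calcium response was scored.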
TRHR ag: agonists of human TRH receptor. TRHR cells, calcium flux fluo-8, FDSS agonist mode. activation, % at 2 µM. 360,000 compounds, 0.18% hits. AID 493084; further: 0% is about no effect
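Read-out: compound-evoked intracellular calcium rise in TRHR cells, fluo-8 dye, kinetic FDSS fluorescence at 1 s/cycle following a 10-cycle baseline. Cells cultured overnight before dye loading (30 min–1.5 h, RT).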
D1 PAM: human D1 dopamine receptor positive modulation; potentiation, % at 10 µM; HEK293 TREx D1 cells, calcium flux, dopamine EC20 potentiation; P21728; 360,000 compounds, 0.036% hits; AID 504651; in the data active means potentiation above about 30%; further: 0% is about no effect
* marks the source's active call; other numbers are inactive results; . = not tested or not shown. Unless noted, no stated cut-off is given here; in the data, active means activation above about 30%; inactive means the rest.

SMILES	D1 agonist	D1 antag	TRHR enhancer	TRHR ag	D1 PAM
CCOC(=O)N1CCN(C(=O)c2ccc(N3CCCC3=O)cc2)CC1	1	-7	0	1	4
COc1ccc2cc(C(=O)/C=C/c3cc(OC)c(O)c(OC)c3)ccc2c1	25	-13	1	14	-5
CCCN1C(=O)/C(=C\C=C2/Sc3ccccc3N2CCO)SC1=S	30*	2	-2	14	-5
N#Cc1ccc(CSCC(=O)O)cc1	1	4	14	1	-7
Cc1cccc(N2CCN(C(=O)c3cc4ccccc4oc3=O)CC2)c1C	4	-76*	-1	0	-10
COc1ccccc1NS(=O)(=O)c1cccc(NC(=O)Nc2ccccc2)c1	8	-33*	-5	-1	-13
COc1ccc(CCNC(=O)c2c(N)no[n+]2[O-])cc1OC	0	-31*	-3	0	-5
CC(NC(=O)c1ccc(Cl)cc1Cl)C(c1ccccc1)N1CCOCC1 (configuration not stated)	1	-3	-2	-2	0
COCCCN1C(=O)c2ccc(C(=O)NCCc3ccccc3)cc2C1=O	4	-4	-3	-1	-1
Cc1ccc(-c2nc(S(=O)(=O)c3ccc(F)cc3)c(N3CCN(c4ccccc4)CC3)o2)cc1	3	2	2	1	0
COc1ccccc1C(CNC(=O)CNC(=O)c1ccc(C)c(C)c1)N1CCCC1 (configuration not stated)	4	-20	1	0	.
CCC1CCCCN1C(=O)CSc1nc(-c2ccc(OC)cc2)cc(C(F)(F)F)n1 (configuration not stated)	3	-31*	5	1	-8
Cc1ccc2c(nc3s/c(=C/c4cccs4)c(=O)n32)c1C	2	2	0	-1	1
N#CCSc1nc2c(cc1C#N)CCCC2	4	-32*	-1	-1	-4
CCOC(=O)C(C)Sc1nnc2ccc3ccccc3n12 (configuration not stated)	-1	-7	-4	0	3
Cc1c(C)n(Cc2ccccc2)c2ccc(C(=O)N3CCN(c4ccc(F)cc4)CC3)cc12	1	-74*	0	0	2
Cc1ccc(O)c(C=Nc2cc(C)ccc2O)c1	4	-35*	3	0	-4
CC12CCC(C(=O)N(c3ccccc3Cl)C1=O)C2(C)C (configuration not stated)	2	6	34*	0	-2
CN(C)C(=O)c1ccc(NC(=O)Cn2nnnc2-c2ccccc2F)cc1	2	-3	-1	-1	0
COC(=O)c1sc(N)c(C(=O)OC)c1COC(=O)[C@@H](NS(=O)(=O)c1cccc(Cl)c1)C(C)C	-1	-13	0	-1	2
COc1ccc(C2SCCN2C(=S)Nc2ccc(F)cc2)cc1 (configuration not stated)	18	-6	-1	1	-2
O=C(NNC1=NS(=O)(=O)c2ccccc21)c1ccc([N+](=O)[O-])cc1	2	-16	30*	0	0
CC1(C)N([O-])C2=C(c3ccccc3C2=O)[N+](=O)C1(C)C	2	-32*	1	0	-2
CCc1c(CN2CCN(c3cccc(C)c3)C(C)C2)csc1C (configuration not stated)	1	14	2	0	0
CSc1sc(-c2nnc(SCC(=O)Nc3ccccc3)n2C)c2c1C=CCC2	2	-36*	1	0	-1
CCC(C)NS(=O)(=O)c1ccc(NC(=O)C(Sc2ccccc2)c2ccccc2)cc1 (configuration not stated)	7	9	-1	1	4
Cc1ccc(OCC(=O)NCC(=O)OCc2cc(=O)n3nc(CC(C)C)sc3n2)cc1	1	-36*	10	-1	-9
N#C/C(=C(/O)c1ccc(Br)s1)c1nc2ccccc2[nH]1	4	-45*	-6	1	-7
O=C(NN1C(=O)C2C3C=CC(C4CC34)C2C1=O)c1ccc(Br)cc1 (configuration not stated)	1	-14	-6	0	-4
CCOC(=O)C1C(=O)NC(N2CCN(Cc3ccccc3)CC2)=NC1c1ccccc1 (configuration not stated)	2	4	-9	0	-2
